PubChem BioAssay (EPA / NIEHS)
Active and inactive are the calls of the source. Rule for the calls: active = hit-call score of the fitted dose curve at least 0.9, where 1 is the maximum; inactive = score below 0.9.

Tests used:
[1] = read-out: Macrophage colony-stimulating factor (MCSF), CSF1 (gene 1435); assay: BSK_hDFCGF_MCSF: BioMAP Diversity Plus: hDFCGF Assay for Macrophage colony-stimulating factor (MCSF) Biomarker Activity (AID 2283060); settings: primary human foreskin fibroblasts; actives raise or lower the signal
Outline: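 M-CSF levels read by ELISA at 24 h post-dosing in human skin fibroblasts. Parallel cultures stained with SRB assessed cytotoxicity at the same time point; response fitted in both directions against the DMSO baseline.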

[2] = BSK_hDFCGF_SRB: Viability Assessment in the BioMAP Diversity Plus: hDFCGF Assay (AID 2283061); settings: primary human foreskin fibroblasts;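 note: cells exposed to compound for 24 h before the read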
Outline: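 Viability was read as total protein: after 10% TCA fixation, wells were stained with 0.1% sulforhodamine B and read at 560 nm. Primary human foreskin fibroblasts were dosed for 24 h, with bidirectional fitting versus DMSO.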

[3] = read-out: TIMP metallopeptidase inhibitor 1 (TIMP1), TIMP1 (gene 7076); assay: BSK_hDFCGF_TIMP1: BioMAP Diversity Plus: hDFCGF Assay for TIMP metallopeptidase inhibitor 1 (TIMP1) Biomarker Activity (AID 2283062); settings: primary human foreskin fibroblasts; actives raise or lower the signal
Outline: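 TIMP-1 measured by ELISA 24 h after chemical dosing of primary human skin fibroblasts, with gain or loss fitted relative to DMSO. Parallel SRB staining (560 nm) monitored overt cytotoxicity.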

[4] = read-out: Monokine induced gamma interferon (MIG), CXCL9 (gene 4283); assay: BSK_hDFCGF_MIG: BioMAP Diversity Plus: hDFCGF Assay for Monokine induced gamma interferon (MIG) Biomarker Activity (AID 2283063); settings: primary human foreskin fibroblasts; actives raise or lower the signal
Outline: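 Human primary foreskin fibroblasts in the hDFCGF system, exposed to test chemical for 24 h; MIG measured by ELISA. Bidirectional curve fitting against DMSO negative control as activity baseline.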

[5] = read-out: Matrix Metallopeptidase 1 (MMP1), MMP1 (gene 4312); assay: BSK_hDFCGF_MMP1: BioMAP Diversity Plus: hDFCGF Assay for Matrix Metallopeptidase 1 (MMP1) Biomarker Activity (AID 2283064); settings: primary human foreskin fibroblasts; actives raise or lower the signal
Outline: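 hDFCGF primary fibroblasts (human foreskin); chemical added; 24 h; MMP1 by ELISA; bidirectional fit vs DMSO.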

[6] = read-out: Vascular cell adhesion molecule 1 (VCAM1), VCAM1 (gene 7412); assay: BSK_hDFCGF_VCAM1: BioMAP Diversity Plus: hDFCGF Assay for Vascular cell adhesion molecule 1 (VCAM1) Biomarker Activity (AID 2283065); settings: primary human foreskin fibroblasts; actives raise or lower the signal;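 for AC50: VCAM-1 protein level quantified by ELISA after 24 h chemical exposure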
Outline: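 ELISA readout of VCAM-1 on human dermal fibroblast primary cultures, 24 h after chemical exposure. Gain or loss of signal fitted in both directions against DMSO baseline.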

[7] = read-out: Plasminogen activator inhibitor-1 (PAI1), SERPINE1 (gene 5054); assay: BSK_hDFCGF_PAI1: BioMAP Diversity Plus: hDFCGF Assay for Plasminogen activator inhibitor-1 (PAI1) Biomarker Activity (AID 2283066); settings: primary human foreskin fibroblasts; actives raise or lower the signal
Outline: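 Human foreskin fibroblast primary cells, 24 h chemical exposure; PAI-1 measured by ELISA. Bidirectional fitting relative to DMSO; parallel cultures stained with SRB for total protein to flag overt cytotoxicity.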

[8] = read-out: Intercellular Adhesion Molecule 1 (ICAM1), ICAM1 (gene 3383); assay: BSK_KF3CT_ICAM1: BioMAP Diversity Plus: KF3CT Assay for Intercellular Adhesion Molecule 1 (ICAM1) Biomarker Activity (AID 2283067); settings: primary human keratinocytes with fibroblasts; actives raise or lower the signal
Outline: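 Cell-surface ICAM-1 was measured by ELISA 24 h after dosing primary human skin keratinocytes co-cultured with fibroblasts. Parallel SRB staining tracked overt cytotoxicity. Gain or loss of signal was fitted relative to DMSO.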

[9] = read-out: Interferon-gamma inducible Protein 10 (IP10), CXCL10 (gene 3627); assay: BSK_KF3CT_IP10: BioMAP Diversity Plus: KF3CT Assay for Interferon-gamma inducible Protein 10 (IP10) Biomarker Activity (AID 2283068); settings: primary human keratinocytes with fibroblasts; actives raise or lower the signal
Outline: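 Signal is secreted/surface IP-10 by ELISA in a human primary skin co-culture of keratinocytes and foreskin fibroblasts, taken 24 h post-dosing; DMSO served as negative control.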

[10] = BSK_KF3CT_SRB: Viability Assessment in the BioMAP Diversity Plus: KF3CT Assay (AID 2283069); settings: primary human keratinocytes with fibroblasts;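 note: total protein by sulforhodamine B staining as a cytotoxicity measure; read 24 h after compound addition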
Outline: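 Keratinocytes co-cultured with foreskin fibroblasts (human primary); chemical added, 24 h; fix 10% TCA, stain 0.1% SRB, A560. Bidirectional fit vs DMSO.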

[11] = read-out: Interleukin-1 alpha (IL1a), IL1A (gene 3552); assay: BSK_KF3CT_IL1a: BioMAP Diversity Plus: KF3CT Assay for Interleukin-1 alpha (IL1a) Biomarker Activity (AID 2283070); settings: primary human keratinocytes with fibroblasts; actives raise or lower the signal
Outline: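 Chemicals were dosed onto co-cultured human keratinocytes and foreskin fibroblasts, IL-1a was quantified by ELISA at 24 h, and activity was fitted in both directions relative to DMSO controls.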

[12] = read-out: TIMP metallopeptidase inhibitor 2 (TIMP2), TIMP2 (gene 7077); assay: BSK_KF3CT_TIMP2: BioMAP Diversity Plus: KF3CT Assay for TIMP metallopeptidase inhibitor 2 (TIMP2) Biomarker Activity (AID 2283071); settings: primary human keratinocytes with fibroblasts; actives raise or lower the signal
Outline: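 Co-culture of human primary keratinocytes and foreskin fibroblasts, measured 24 h after chemical dosing. TIMP-2 quantified by ELISA and fitted in both directions relative to DMSO. Cytotoxicity checked in parallel cultures by SRB total-protein staining.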

[13] = read-out: Transforming growth factor beta 1 (TGFb1), TGFB1 (gene 7040); assay: BSK_KF3CT_TGFb1: BioMAP Diversity Plus: KF3CT Assay for Transforming growth factor beta 1 (TGFb1) Biomarker Activity (AID 2283072); settings: primary human keratinocytes with fibroblasts; actives raise or lower the signal
Outline: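 Human keratinocyte/foreskin fibroblast co-culture; TGF-b1 measured by ELISA 24 h after dosing, fitted bidirectionally versus DMSO. Cytotoxicity checked in parallel cultures by total protein (SRB staining, 560 nm).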

[14] = read-out: C-C motif chemokine 2 (Homo sapiens) (UniProt P13500); assay: BSK_KF3CT_MCP1: BioMAP Diversity Plus: KF3CT Assay for Monocyte Chemoattractant Protein 1 (MCP1/CCL2) Biomarker Activity (AID 2283073); settings: primary human keratinocytes with fibroblasts; actives raise or lower the signal
Outline: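 ELISA read-out of MCP-1, 24 h post-dose, in primary human skin keratinocytes co-cultured with fibroblasts. Parallel SRB staining monitors cytotoxicity; changes fitted both directions relative to DMSO.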

[15] = read-out: Matrix Metallopeptidase 9 (MMP9), MMP9 (gene 4318); assay: BSK_KF3CT_MMP9: BioMAP Diversity Plus: KF3CT Assay for Matrix Metallopeptidase 9 (MMP9) Biomarker Activity (AID 2283074); settings: primary human keratinocytes with fibroblasts; actives raise or lower the signal;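 for AC50: MMP9 protein level quantified by ELISA in the co-culture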
Outline: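 Human keratinocyte/foreskin fibroblast co-culture; compound added; 24 h; MMP-9 by ELISA; bidirectional fit vs DMSO baseline.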

[16] = read-out: urokinase plasminogen activator (uPA), PLAU (gene 5328); assay: BSK_KF3CT_uPA: BioMAP Diversity Plus: KF3CT Assay for urokinase plasminogen activator (uPA) Biomarker Activity (AID 2283075); settings: primary human keratinocytes with fibroblasts; actives raise or lower the signal
Outline: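 ELISA readout of uPA, analyzed for signal gain or loss relative to DMSO, from a human primary keratinocyte–foreskin fibroblast co-culture measured 24 h after chemical treatment.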

CD40, CD40 (gene 958) = assay: BSK_LPS_CD40: BioMAP Diversity Plus: LPS Assay for CD40 Biomarker Activity (AID 2283076); settings: primary human HUVEC with PBMC; actives raise or lower the signal
Outline: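 In the LPS system of human endothelial cells with peripheral blood mononuclear cells, CD40 levels were read by ELISA 24 h post-treatment. Signal changes in either direction were fitted against the DMSO baseline, with parallel SRB protein staining.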

[17] = read-out: E-selectin (Homo sapiens) (UniProt P16581); assay: BSK_LPS_Eselectin: BioMAP Diversity Plus: LPS Assay for Eselectin Biomarker Activity (AID 2283077); settings: primary human HUVEC with PBMC; actives raise or lower the signal
Outline: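 E-selectin ELISA on LPS-stimulated endothelial cell/PBMC co-cultures, read 24 h post-treatment; gains and losses fitted against DMSO. Parallel SRB staining (0.1% SRB after 10% TCA fixation, 560 nm) flags overt cytotoxicity.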

[18] = read-out: Interleukin-8 (IL8), CXCL8 (gene 3576); assay: BSK_LPS_IL8: BioMAP Diversity Plus: LPS Assay for Interleukin-8 (IL8) Biomarker Activity (AID 2283078); settings: primary human HUVEC with PBMC; actives raise or lower the signal
Outline: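 ELISA read-out of IL-8 after 24 h chemical treatment of LPS-activated endothelial/PBMC human primary co-cultures. Changes either up or down relative to DMSO; overt cytotoxicity checked by sulforhodamine B staining in parallel wells.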

[19] = BSK_LPS_SRB: Viability Assessment in the BioMAP Diversity Plus: LPS Assay (AID 2283079); settings: primary human HUVEC with PBMC;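 note: total protein by sulforhodamine B absorbance as a cytotoxicity measure; measured one day after compound addition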
Outline: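 SRB viability endpoint: cells fixed with 10% TCA, stained with 0.1% SRB, read at 560 nm, 24 h post-dose. HUVEC/PBMC co-culture; signal change in either direction scored relative to DMSO.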

Measured: AC50

Chain of E-selectin (Homo sapiens) (P16581 whole entry, looked up): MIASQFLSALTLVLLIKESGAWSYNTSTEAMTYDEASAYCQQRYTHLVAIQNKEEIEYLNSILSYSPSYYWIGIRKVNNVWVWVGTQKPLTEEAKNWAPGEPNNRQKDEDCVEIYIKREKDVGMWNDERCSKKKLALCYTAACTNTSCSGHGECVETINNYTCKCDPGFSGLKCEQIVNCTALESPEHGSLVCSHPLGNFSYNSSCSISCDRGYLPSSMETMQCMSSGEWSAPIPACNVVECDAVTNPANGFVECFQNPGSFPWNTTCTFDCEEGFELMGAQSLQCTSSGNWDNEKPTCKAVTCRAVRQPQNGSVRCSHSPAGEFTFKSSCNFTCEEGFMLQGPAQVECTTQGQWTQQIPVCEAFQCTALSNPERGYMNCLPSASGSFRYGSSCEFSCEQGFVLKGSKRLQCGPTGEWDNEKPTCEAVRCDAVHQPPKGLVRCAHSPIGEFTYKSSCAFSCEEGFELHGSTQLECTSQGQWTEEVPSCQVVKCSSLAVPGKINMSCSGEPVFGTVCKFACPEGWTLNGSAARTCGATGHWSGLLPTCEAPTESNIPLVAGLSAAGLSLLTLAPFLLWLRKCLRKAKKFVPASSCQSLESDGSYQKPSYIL

CO/N=C(/C1=NOCCO1)c1ccccc1Oc1ncnc(Oc2ccccc2Cl)c1F
active: [3] 8.26 µM | [9] 7.33 µM | [11] 20 µM | [14] 28.6 µM | [15] 30.6 µM | CD40, CD40 (gene 958) 13 µM | [17] 15.2 µM | [18] 20 µM | [19] 11.4 µM
inactive: all other assays above

CCOP(=O)(OCC)Oc1nc(Cl)c(Cl)cc1Cl
inactive: [3] | [4] | [5] | [8] | [11] | [13] | [17] | [18]
active: [1] 5.14 µM | [2] 36.3 µM | [6] 18.4 µM | [7] 20 µM | [9] 19 µM | [10] 8.75 µM | [12] 32.9 µM | [14] 21.5 µM | [15] 8.58 µM | [16] 9.55 µM | CD40, CD40 (gene 958) 19.5 µM | [19] 10.7 µM

COC(=O)c1c(C(F)F)nc(C(F)(F)F)c(C2=NCCS2)c1CC(C)C
active: [9] 21.8 µM | CD40, CD40 (gene 958) 7.78 µM | [19] 31.9 µM
inactive: all other assays above

CCCCC(O)(Cn1cncn1)c1ccc(Cl)cc1Cl (stereo not drawn)
active: [5] 12.7 µM | [7] 21.2 µM
inactive: all other assays above

CC(C)N1C(=O)N(c2ccccc2)CSC1=NC(C)(C)C
active: [2] 32.7 µM | [4] 31.6 µM | [6] 32.1 µM | [9] 33.2 µM | [10] 30.8 µM | [11] 26.3 µM | [15] 31.6 µM | CD40, CD40 (gene 958) 28.2 µM | [17] 30.6 µM | [19] 34 µM
inactive: [1] | [3] | [5] | [7] | [8] | [12] | [13] | [14] | [16]

CC(C)NC(=O)N1CC(=O)N(c2cc(Cl)cc(Cl)c2)C1=O
active: [5] 0.148 µM
not listed: [18]
inactive: all other assays above
